Results: ChEMBL document CHEMBL1157539, “Thousands of chemical starting points for antimalarial lead identification” (Nature, 2010)

Assays:
Type in all cases: functional
Plasmodium falciparum [1] = assay: GSK_TCMDC: Inhibition of Plasmodium falciparum 3D7 in whole red blood cells, using parasite LDH activity as an index of growth. Test compounds present at 2uM
Plasmodium falciparum [2] = assay: GSK_TCMDC: Inhibition of Plasmodium falciparum Dd2 in whole red blood cells, using parasite LDH activity as an index of growth. Test compounds present at 2uM
HepG2 = assay: GSK_TCMDC: Percent inhibition of human HepG2 cell line. Test compounds present at 10uM.

SMILES | Inhibition (Plasmodium falciparum [1]) [%] | Inhibition (Plasmodium falciparum [2]) [%] | Inhibition (HepG2) [%]
O=C(Nc1cc(Cl)cc(Cl)c1)N[C@H]1CCN(CCCCCNC(=O)C2CC2c2ccc(Cl)c(Cl)c2)C1 (stereo partly drawn) | 99 | 0 | 49
O=C(N[C@@H](Cc1ccccc1)[C@H](O)CNC1CCCCC1)c1cc(C2CCCC2)cc(N2CCCC2=O)c1 | 100 | 98 | 17
CC(C)Sc1nc2c(c(=O)n1Cc1ccco1)C1(CCCCC1)Cc1ccccc1-2 | 100 | 99 | 10
ON=C1CCc2cc(-c3cc(-c4ccc(OC5CCNCC5)cc4)oc3-c3ccncc3)ccc21 | 100 | 99 | 34
CCOC(=O)c1ccc(NC(=O)N[C@@H](Cc2ccccc2)C(=O)NC2CCN(Cc3ccc(O)cc3)C2)cc1 (stereo partly drawn) | 95 | 2 | 7
CC(=O)Oc1c(C2CCN(CCCCNC(=O)c3ccc(NC(=O)c4ccc(Cl)cc4)cc3)CC2)ccc2c1CCCC2 | 100 | 80 | 21
O=C(O)C(F)(F)F.O=S(=O)(NCCN1CCCC1)c1ccc(-c2ccccc2CNC2Cc3ccccc3C2)cc1 | 95 | 67 | 19
COc1ccc2c(=NN=Cc3cccc(F)c3)cc(C)[nH]c2c1 | 100 | 100 | 17
CS(=O)(=O)c1ccc(CCNCc2ccc(-c3ccc(CN(C(=O)c4ccco4)C4CCN(Cc5ccccc5)CC4)cc3)nc2)cc1.O=C(O)C(F)(F)F | 85 | 38 | 13
O=C(/C=C/c1ccc(F)c(Br)c1)NCCCCCN1CCC(c2c[nH]c3ccccc23)CC1 | 92 | 10 | 39
O=C(/C=C/c1ccc(Cl)c(Cl)c1)NC1CCC(CN2CCC(c3nc4cc(O)ccc4[nH]3)CC2)CC1 (stereo not drawn) | 100 | 84 | 41
CCOC(=O)c1cnc2c(OC)cc(OC)c(Cl)c2c1Nc1ccccc1 | 99 | 100 | 13
Cc1cc(OCCCn2ccnc2)ccc1-c1csc(/N=C(\N)NCc2ccccc2)n1 | 92 | 42 | 26
CCCC1(C)CSc2ccccc2C(c2ccccc2)N1 (stereo not drawn) | 87 | 2 | 60
O=C(NCc1cccc(F)c1)Nc1cccc(-c2cccc(-c3nc4cc(C(F)(F)F)ccc4[nH]3)c2)c1 | 93 | 32 | 55
CC(C)c1ccc(-c2nc3cc(Cl)cnc3[nH]2)cc1 | 87 | 77 | 3
O=C(Nc1cccc(CN2CCCN(Cc3ccc4c(c3)OCO4)CC2)c1)c1cc2ccccc2s1.O=C(O)C(F)(F)F | 95 | 11 | 32
Cc1cc(OCCCN2CCN(CCN3CCOCC3)CC2)ccc1NC(=O)COc1ccc(Cl)cc1C(=O)c1cc(Cl)cc(C#N)c1 | 99 | 78 | 30
CC(C)c1ccc(CN2CCC(CNC(=O)c3cc(-c4cccc(Cl)c4)cs3)C2)cc1.O=C(O)C(F)(F)F (stereo not drawn) | 99 | 43 | 42
O=C(CSc1nc2ccc([N+](=O)[O-])cc2s1)Nc1ccccc1-c1ccccc1 | 80 | 49 | 0
O=C(Nc1ccc(SC(F)(F)F)cc1)Nc1ccc(Cl)c(Cl)c1 | 98 | 99 | 15

SMILES | Inhibition (Plasmodium falciparum [1]) [%] | Inhibition (Plasmodium falciparum [2]) [%] | Inhibition (HepG2) [%]
COc1cc2nccc(Nc3ccc4c(cnn4Cc4ccccc4F)c3)c2cc1OC.Cl | 100 | 91 | 55
Cc1ccc(NC(=O)Nc2ccc(S(=O)(=O)c3ccc(NC(=O)Nc4ccc(C)c(Cl)c4)cc3)cc2)cc1Cl | 99 | 42 | 49
FC(F)(F)c1cccc(Nc2nc3ccccc3nc2Nc2cccc(C(F)(F)F)c2)c1 | 100 | 100 | 45
Cc1cc(C)n2nc(C(=O)Nc3cc(C(F)(F)F)ccc3N3CCOCC3)nc2n1 | 94 | 91 | 2
CC(C)Nc1nc(NCCc2c[nH]cn2)nc(NCc2cccc3ccccc23)n1 | 90 | 0 | 4
Clc1cccc(CNc2nc(NCCc3c[nH]cn3)nc(NC3CCCCC3)n2)c1 | 98 | 0 | 17
CN1CCN(c2cccc(-c3nnc(-c4ccc(OCC(=O)NCc5ccc(C(F)(F)F)cc5)c([N+](=O)[O-])c4)o3)c2)CC1 | 90 | 44 | 35
CCC(CC)n1cc2c(ccc3nc(N)nc(N)c32)n1 | 91 | 0 | 61
Cc1ccc(C2(CN3CCC(NC(=O)c4cc[nH]n4)CC3)CCCCC2)cc1 | 97 | 96 | 0
Cc1cc(NCC(c2ccccc2)c2ccccc2)nc(NCC2CCCCC2)n1 | 100 | 93 | 12
Cc1ccccc1C1CCN(C2CCC(NC(=O)/C=C/c3ccc(F)cc3)CC2)CC1 (stereo not drawn) | 87 | 30 | 61
CCN(CC)CCN(Cc1ccc(-c2ccc(C(F)(F)F)cc2)cc1)C(=O)Cn1nc(-c2ccc(C(F)(F)F)cc2)ccc1=O | 100 | 83 | 44
COc1ccc(-c2ccc(NC(=O)c3ccc(C#N)cc3)cc2)cc1CN1CCCN(C)CC1.O=C(O)C(F)(F)F | 99 | 75 | 27
CN1CCCN(Cc2ccc(-c3cccc(NC(=O)c4cccc(F)c4)c3)cc2)CC1.O=C(O)C(F)(F)F | 91 | 12 | 28
CCNc1cc(C(=O)N[C@@H](Cc2ccccc2)[C@H](O)CNC(C)Cc2cccc(Cl)c2)cc(N2CCCCS2(=O)=O)c1.Cl (stereo partly drawn) | 98 | 77 | 0
CCN(CC)C(=O)C(=O)c1c[nH]c2ccc(Cl)cc12 | 96 | 96 | 1
C[C@H](NC(=O)c1c(CN2CCC(NC(=O)CC(C)(C)C)CC2)c(-c2cccs2)nc2ccccc12)C1CCCCC1 | 91 | 70 | 0
Cc1ccc(NC(C)C(=O)Nc2ccccc2)cc1S(=O)(=O)N1CCCCCC1 (stereo not drawn) | 99 | 97 | 12
O=[N+]([O-])c1cc2c(cc1C=NNc1nc(=Nc3ccccc3)[nH]c(=Nc3ccccc3)[nH]1)OCO2 | 98 | 46 | 0
Nc1c2c(nc3ccc(Oc4ccc(Cl)cc4)cc13)CCCC2 | 100 | 65 | 42
O=C1C2C3SC(c4c3ccc3ccccc43)C2C(=O)N1c1ccccc1 (stereo not drawn) | 96 | 7 | 0

SMILES | Inhibition (Plasmodium falciparum [1]) [%] | Inhibition (Plasmodium falciparum [2]) [%] | Inhibition (HepG2) [%]
CC1(C)CCC(C)(C)c2c1ccc(C1CCN(CCCCNC(=O)c3ccc(-c4ccc(Cl)cc4)cc3)CC1)c2O | 100 | 72 | 100
Cc1cccc2nc(-c3ccc(-c4cccc(CN5CCCC(N)C5)c4)s3)[nH]c12.O=C(O)C(F)(F)F (stereo not drawn) | 100 | 94 | 17
CNCc1cccc(-c2ccc3ccnc(N)c3c2)c1 | 100 | 98 | 20
CCN1CCN(c2ccc(Nc3c4ccccc4nc4ccccc34)cc2)CC1 | 99 | 100 | 24
COc1cc(CNC[C@@H](O)[C@H](Cc2ccccc2)NC(=O)c2cc(C3CCCC3)cc(N3CCCCS3(=O)=O)c2)cc(OC)c1.Cl | 98 | 96 | 16
FC(F)(F)c1ccc(CNC2CCN(CC3CCCCC3)CC2)cc1.O=C(O)C(F)(F)F | 87 | 5 | 4
Brc1cc(Br)c2c(c1)C(NCCCNc1nc3ncccc3[nH]1)CCN2.O=C(O)CCC(=O)O (stereo not drawn) | 99 | 83 | 5
O=C(O)C(F)(F)F.O=S(=O)(NCCN1CCCC1)c1ccc(-c2ccc(CNC3Cc4ccccc4C3)cc2)s1 | 100 | 97 | 47
C[C@H](Cc1ccc(OCCCCCCOc2ccc(C[C@@H](C)N[C@H](C)c3ccccc3)cc2)cc1)NC[C@H](O)c1cccc(Cl)c1.Cl | 99 | 98 | 99
COCCNCc1cccc(-c2ccc3c(Nc4ccc(F)cc4Cl)ccnc3c2)c1 | 100 | 100 | 8
Cc1ccc(O)cc1Nc1ccnc2ccc(-c3cccc(CN(C)C)c3)cc12 | 100 | 99 | 0
CCN(CC)CCCC(C)N=c1cc(C=Cc2ccc([N+](=O)[O-])cc2)[nH]c2ccc(OC)cc12 (stereo not drawn) | 100 | 100 | 37
NC1=NC(c2ccccc2)(c2ccccc2)C(=O)N1CCOc1ccccc1 | 90 | 57 | 42
Cc1ccc(Nc2nc3cc(Nc4ccnc(Nc5cccc(CS(C)(=O)=O)c5)n4)ccc3o2)cc1.O=C(O)C(F)(F)F | 100 | 81 | 55
COc1ccc2nccc([C@@H](O)CN3CCC(NC(=O)Cn4nc(-c5ccc(C(F)(F)F)cc5)ccc4=O)CC3)c2c1 | 100 | 90 | 12
COCCCNC(=O)c1ccc(O)c(-c2cc(Cl)cc(Cl)c2)c1 | 94 | 34 | 22
FC(F)(F)c1ccc(Nc2nnnc3ccccc23)cc1 | 90 | 82 | 3
NCC1CCCN1Cc1ccc(-c2cccc(-c3nc4cc(F)ccc4[nH]3)c2)cc1.O=C(O)C(F)(F)F (stereo not drawn) | 100 | 31 | 38
Cc1sc(C)c(C(F)(F)F)c1CNCCCNc1cc(=O)c2ccccc2[nH]1.Cl | 96 | 43 | 0
